# In ChEMBL document CHEMBL1961873, “Compounds: GSK PKIS; Assays: Nanosyn kinase panel” (2012):
# Experiments:
# [1] = target: RAC-alpha serine/threonine-protein kinase (Homo sapiens) (UniProt P31749); settings: at 0.1 µM
# [2] = target: RAC-alpha serine/threonine-protein kinase (Homo sapiens) (UniProt P31749); settings: at 1 µM
# [3] = target: RAC-beta serine/threonine-protein kinase (Homo sapiens) (UniProt P31751); settings: at 0.1 µM
# [4] = target: RAC-beta serine/threonine-protein kinase (Homo sapiens) (UniProt P31751); settings: at 1 µM
# [5] = target: RAC-gamma serine/threonine-protein kinase (Homo sapiens) (UniProt Q9Y243); settings: at 0.1 µM
# Chain of RAC-gamma serine/threonine-protein kinase (Homo sapiens) (Q9Y243 whole entry): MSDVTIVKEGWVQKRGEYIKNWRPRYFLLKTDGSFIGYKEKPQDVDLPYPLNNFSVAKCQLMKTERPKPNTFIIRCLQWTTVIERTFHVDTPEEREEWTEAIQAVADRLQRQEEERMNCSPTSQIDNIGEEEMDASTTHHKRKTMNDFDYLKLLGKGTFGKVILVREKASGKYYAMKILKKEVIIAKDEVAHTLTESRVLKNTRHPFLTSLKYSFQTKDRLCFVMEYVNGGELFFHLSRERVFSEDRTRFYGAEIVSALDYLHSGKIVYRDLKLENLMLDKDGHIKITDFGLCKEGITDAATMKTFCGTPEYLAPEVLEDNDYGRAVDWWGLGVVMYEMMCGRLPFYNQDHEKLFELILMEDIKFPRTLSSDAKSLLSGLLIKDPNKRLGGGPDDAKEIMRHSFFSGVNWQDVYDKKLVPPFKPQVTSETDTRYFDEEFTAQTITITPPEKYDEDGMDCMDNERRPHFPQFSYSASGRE
# [6] = target: RAC-gamma serine/threonine-protein kinase (Homo sapiens) (UniProt Q9Y243); settings: at 1 µM
# [7] = target: G protein-coupled receptor kinase 6 (Homo sapiens) (UniProt P43250); settings: at 0.1 µM
# Chain of G protein-coupled receptor kinase 6 (Homo sapiens) (P43250 whole entry, looked up): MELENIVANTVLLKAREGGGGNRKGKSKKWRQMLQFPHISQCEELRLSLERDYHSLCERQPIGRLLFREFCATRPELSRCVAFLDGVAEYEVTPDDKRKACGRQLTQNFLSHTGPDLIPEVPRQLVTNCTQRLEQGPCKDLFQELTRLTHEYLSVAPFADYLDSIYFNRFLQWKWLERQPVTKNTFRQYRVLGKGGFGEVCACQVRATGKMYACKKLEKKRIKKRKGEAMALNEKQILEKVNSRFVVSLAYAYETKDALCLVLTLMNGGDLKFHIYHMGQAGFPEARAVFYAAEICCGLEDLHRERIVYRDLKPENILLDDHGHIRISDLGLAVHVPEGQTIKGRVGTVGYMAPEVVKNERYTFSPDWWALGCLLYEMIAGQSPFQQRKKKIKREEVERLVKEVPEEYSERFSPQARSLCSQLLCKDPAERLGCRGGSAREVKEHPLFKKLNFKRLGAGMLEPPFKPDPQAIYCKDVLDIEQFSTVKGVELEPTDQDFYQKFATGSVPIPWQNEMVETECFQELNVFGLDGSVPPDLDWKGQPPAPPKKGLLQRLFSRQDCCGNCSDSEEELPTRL
# [8] = target: G protein-coupled receptor kinase 6 (Homo sapiens) (UniProt P43250); settings: at 1 µM
# [9] = target: T1, Rhodopsin kinase GRK7 (Homo sapiens) (UniProt Q8WTQ7); settings: at 0.1 µM
# T1 sequence (whole entry): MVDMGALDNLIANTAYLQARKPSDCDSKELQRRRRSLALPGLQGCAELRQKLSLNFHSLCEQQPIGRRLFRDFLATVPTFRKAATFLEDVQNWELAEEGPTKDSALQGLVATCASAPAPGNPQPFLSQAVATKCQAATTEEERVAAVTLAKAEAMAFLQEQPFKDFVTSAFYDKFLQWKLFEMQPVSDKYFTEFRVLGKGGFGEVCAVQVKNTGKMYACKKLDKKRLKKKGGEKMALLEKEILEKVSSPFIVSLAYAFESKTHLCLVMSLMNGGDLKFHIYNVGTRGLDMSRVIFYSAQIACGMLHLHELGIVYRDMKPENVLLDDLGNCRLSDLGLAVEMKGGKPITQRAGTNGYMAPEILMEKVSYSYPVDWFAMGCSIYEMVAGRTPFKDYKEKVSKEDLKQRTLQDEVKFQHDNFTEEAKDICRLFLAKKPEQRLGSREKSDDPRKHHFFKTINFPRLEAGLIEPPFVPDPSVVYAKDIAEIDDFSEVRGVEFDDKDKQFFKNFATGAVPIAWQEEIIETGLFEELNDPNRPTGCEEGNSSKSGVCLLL
# [10] = target: T1, Rhodopsin kinase GRK7 (Homo sapiens); settings: at 1 µM
# Chain of RAC-alpha serine/threonine-protein kinase (Homo sapiens) (P31749 whole entry): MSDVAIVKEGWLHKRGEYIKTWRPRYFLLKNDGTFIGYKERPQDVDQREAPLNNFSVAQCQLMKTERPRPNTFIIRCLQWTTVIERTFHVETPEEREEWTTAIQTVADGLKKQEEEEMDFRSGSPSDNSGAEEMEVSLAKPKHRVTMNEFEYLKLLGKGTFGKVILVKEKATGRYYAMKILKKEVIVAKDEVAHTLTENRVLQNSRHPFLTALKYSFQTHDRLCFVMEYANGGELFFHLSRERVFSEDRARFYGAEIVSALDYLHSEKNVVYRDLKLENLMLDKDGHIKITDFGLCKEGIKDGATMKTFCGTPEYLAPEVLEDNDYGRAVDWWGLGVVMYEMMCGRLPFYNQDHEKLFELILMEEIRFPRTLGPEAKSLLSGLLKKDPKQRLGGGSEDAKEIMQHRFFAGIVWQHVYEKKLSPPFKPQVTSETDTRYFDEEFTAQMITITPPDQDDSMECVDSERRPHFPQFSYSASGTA
# Chain of RAC-beta serine/threonine-protein kinase (Homo sapiens) (P31751 whole entry): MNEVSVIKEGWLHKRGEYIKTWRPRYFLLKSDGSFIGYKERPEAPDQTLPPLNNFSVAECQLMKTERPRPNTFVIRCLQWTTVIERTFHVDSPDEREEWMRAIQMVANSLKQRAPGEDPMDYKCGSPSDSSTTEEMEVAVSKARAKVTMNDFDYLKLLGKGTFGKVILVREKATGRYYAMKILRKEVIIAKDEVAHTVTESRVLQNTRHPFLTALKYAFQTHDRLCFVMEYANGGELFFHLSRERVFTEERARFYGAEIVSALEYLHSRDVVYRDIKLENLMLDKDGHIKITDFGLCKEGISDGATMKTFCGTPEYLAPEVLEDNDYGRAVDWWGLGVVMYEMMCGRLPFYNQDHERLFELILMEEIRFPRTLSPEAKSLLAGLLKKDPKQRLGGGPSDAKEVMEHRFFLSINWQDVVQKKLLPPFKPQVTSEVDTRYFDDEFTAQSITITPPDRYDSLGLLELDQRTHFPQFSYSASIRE
Compound,inhibition [1],inhibition [2],inhibition [3],inhibition [4],inhibition [5],inhibition [6],inhibition [7],inhibition [8],inhibition [9],inhibition [10]
COc1cc2ncnc(Nc3ccc4c(cnn4Cc4ccccc4)c3)c2cc1OC,-0.49%,0.77%,0.99%,1%,0.08%,2.09%,-0.46%,2.17%,9.43%,2.89%
NS(=O)(=O)c1cccc(Nc2cc(-c3ccc(F)cc3)n[nH]2)c1,1.57%,2.41%,3.5%,2.66%,2.29%,3.03%,4.03%,8.09%,2.68%,5.14%
CCS(=O)(=O)c1ccc(OC)c(Nc2nccc(N(C)c3ccc4c(C)n[nH]c4c3)n2)c1,1.44%,1.19%,1.01%,2.53%,0.55%,2.78%,-0.58%,1.67%,9.6%,1.83%
NS(=O)(=O)c1cccc(-c2cc3ccncc3cc2OCc2ccccc2)c1,1.37%,0.84%,1.79%,2.65%,2.96%,0.32%,0.24%,2.95%,2.9%,4.85%
Nc1nccc(C#Cc2cncnc2Nc2ccc(OCc3cccc(F)c3)c(Cl)c2)n1,1.34%,0.92%,1.52%,1.54%,2.87%,1.85%,1.35%,-4.58%,4.51%,1.2%
Cc1ccc(NC(=O)CC2CC2)cc1-c1ccc(C(=O)NCC2CC2)cc1,0.17%,0.7%,1.47%,1.58%,1.47%,1.65%,2.05%,6.65%,0.94%,0.75%
NS(=O)(=O)c1ccc(-c2cc3ccncc3cc2OCc2ccccc2)cc1,0.08%,0.83%,1.46%,1.66%,0.51%,2.2%,2.02%,8.2%,1.52%,6.27%
Nc1nccc(-c2c(-c3ccc(F)cc3)ncn2CCCN2CCOCC2)n1,1.68%,1.55%,2.52%,0.79%,1.64%,3.69%,4.54%,5.62%,2.89%,8.32%
CCn1c(-c2nonc2N)nc2c(C#CC(C)(C)O)nc(OCCNC)cc21,20.8%,67.4%,33.1%,75.3%,23.1%,68.2%,4.94%,3.62%,9.11%,2.53%
OCc1ccc(-c2nc(-c3ccccn3)c(-c3ccc4c(c3)OCO4)[nH]2)cc1,1.19%,1.53%,2.08%,2.51%,1.57%,0.86%,0.03%,1.18%,2.93%,-2.28%
ON=C1CCc2cc(-c3nc(C4CCNCC4)[nH]c3-c3ccncc3)ccc21,0.07%,-0.21%,0.72%,-1.73%,-0.56%,0.98%,0.43%,-2.74%,-0.92%,1.83%
CCS(=O)(=O)c1ccc(OC)c(Nc2ncc(-c3cccc(OC)c3)o2)c1,0.36%,0.85%,1.41%,0.82%,1.04%,-0.57%,-1.06%,-5%,-0.18%,-8.47%
NS(=O)(=O)c1ccc(NC=C2C(=O)Nc3ccc4ncsc4c32)cc1,1.23%,-0.15%,2.3%,2.59%,0.79%,2.77%,6.28%,35.5%,6.78%,22.4%
COc1cc(Nc2nccc(-c3cnn4ncccc34)n2)cc(OC)c1,0.23%,0.24%,0.16%,0.1%,0.27%,1.18%,0.91%,-0.01%,6.32%,9.43%
COC(=O)Nc1nc2cc(Oc3ccc(NC(=O)Nc4cccc(Br)c4)cc3)ccc2[nH]1,0.46%,0.17%,1.35%,1.01%,1.37%,-2.06%,4.28%,6.2%,3.16%,25.9%
N#Cc1c(NC(=O)c2ccccc2F)sc2c1CCCC2,-0.97%,-1.21%,-1.71%,-1.01%,-1.05%,-0.44%,1.29%,2.2%,2.28%,-1.97%
Cc1cc(-c2ccccn2)cc(C)c1/C=C/c1cncc(-c2nn[nH]n2)c1,1.14%,0.85%,0.53%,1.57%,2.14%,2.17%,5.67%,1.26%,9.3%,7.66%

Compound,inhibition [1],inhibition [2],inhibition [3],inhibition [4],inhibition [5],inhibition [6],inhibition [7],inhibition [8],inhibition [9],inhibition [10]
CN(C)C(=O)O[C@@H]1CN[C@@H](C#Cc2cc3ncnc(Nc4ccc(OCc5cccc(F)c5)c(Cl)c4)c3s2)C1,-0.54%,-0.11%,0%,-1.02%,-0.71%,0.16%,0.14%,-1.42%,-2.8%,11.4%
NC(=O)c1sc(-n2cnc3ccccc32)cc1OCc1ccccc1Br,1.72%,1.07%,0.68%,3.59%,1.82%,4.09%,1.41%,3.01%,9.12%,4.5%
CCCN1CCCC(c2ccc(Nc3nc(Nc4cc(F)ccc4C(N)=O)c4cc[nH]c4n3)c(OC)c2)C1 (stereo not given),0.39%,0.27%,1.85%,1.92%,0.52%,2.18%,5.66%,25.3%,3.88%,16.6%
Cc1nc(-c2ccccc2)n2nc(NCCCN3CCOCC3)ncc12,0.61%,0.11%,0.45%,2.03%,0.57%,4.13%,3.41%,0.49%,5.84%,2.44%
Nc1nccc(-c2c(-c3ccc(F)cc3)nn3cc(C(F)(F)F)ccc23)n1,0.02%,-0.66%,-0.52%,0.01%,0.2%,-5.93%,-1.46%,-0.24%,3.74%,4.14%
CCn1c(-c2nonc2N)nc2ccc(F)cc21,0.42%,0.42%,1.94%,2.93%,1.09%,2.41%,9.58%,11.3%,5.6%,11.3%
c1ccc(Nc2ncc(-c3ccccc3)o2)cc1,1.4%,0.83%,0.54%,2.99%,1.75%,3.46%,4.61%,4.8%,9.62%,4.71%
NS(=O)(=O)c1ccc(Nc2cc(-c3cccc(O)c3)n[nH]2)cc1,0.91%,0.58%,1.64%,3.28%,2.49%,1.75%,1.19%,3.55%,3.02%,5.39%
N#Cc1cccc(Nc2nccc(-c3cnn4ncccc34)n2)c1,0.4%,1.36%,1.11%,1.66%,3.16%,5.1%,2.91%,8.01%,6.46%,21.6%
NS(=O)(=O)c1ccc(N/N=C2\C(=O)Nc3ccc(Cl)cc32)cc1,1.17%,1.19%,3.01%,2.43%,1.79%,1.82%,4.41%,8.19%,2.49%,2.98%
COc1cc(/C=N/Nc2ncnc3c2cnn3C(C)C)ccc1O,-0.05%,-2.56%,0.47%,-1.58%,0.98%,-1.46%,4.24%,77.6%,1.66%,7.37%
C[C@@H](Oc1cc(-n2cnc3ccc(OCC4CCN(C)CC4)cc32)sc1C(N)=O)c1ccccc1C(F)(F)F,-0.94%,-1.34%,-1.9%,-0.71%,-1.91%,1.79%,-1.55%,-1.03%,2.15%,-2.25%
Cc1ccc2c(c1)/C(=N/Nc1ccc(S(N)(=O)=O)cc1)C(=O)N2,0.76%,-0.7%,2.19%,-0.04%,-1.25%,0.38%,-0.52%,-1.05%,0.29%,4.95%
COC(=O)c1cncc(/C=C/c2c(C)cc(O)cc2C)c1,1.01%,0.52%,1.09%,1.16%,1.47%,1.17%,7.47%,9.38%,3.31%,3.95%
O=C1Nc2ccc(-c3cccnc3)cc2C1=Cc1cc(Br)c(O)c(Br)c1,1.65%,2.74%,1.49%,2.84%,1.24%,1.67%,11.3%,46.1%,20%,60.3%
Cc1cc(O)cc(C)c1/C=C/c1cncc(C(=O)N(C)C)c1,0.52%,0.6%,2.14%,0.78%,1.44%,1.3%,3.76%,0.05%,0%,-6.95%
